Details in all cases: mRNA level, 48 h; actives raise or lower the signal
Read-out in test [1]: Paternally Expressed 10 (PEG10), PEG10 (gene 23089)
Kind of test: LTEA_HepaRG_PEG10: Life Technologies and Expression Analysis (LTEA) Assay for Paternally Expressed 10 (PEG10) using HepaRG (AID 2283520).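 For AC50: differentiated HepaRG human liver cells in serum-free induction medium with 0.5% DMSO; PEG10 transcript by qRT-PCR normalised to ACTB GAPDH and POLR2A.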 Summed up: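 Human HepaRG cultures are dosed for 48 h across an eight-point half-log series starting at 100 uM, with 0.5% DMSO as vehicle and baseline. Gain or loss of PEG10 transcript is measured by qRT-PCR and fitted in both directions.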

Read-out in test [2]: Nuclear factor NF-kappa-B p105 subunit (Homo sapiens) (UniProt P19838)
Kind of test: LTEA_HepaRG_NFKB1: Life Technologies and Expression Analysis (LTEA) Assay for Nuclear Factor Kappa B Subunit 1 (NFKB1) using HepaRG (AID 2283521).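 For outcome: differentiated human HepaRG liver cells in serum-free induction medium; TaqMan qRT-PCR transcript normalised to ACTB GAPDH and POLR2A housekeeping genes.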 Summed up: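 HepaRG, 48 h exposure; 8-pt half-log series from 100 uM in 0.5% DMSO; duplicates. Readout: NFKB1 mRNA by qRT-PCR (Fluidigm arrays), housekeeping-normalized. Gain/loss fit vs DMSO baseline.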

Read-out in test [3]: Protein phosphatase 2A (PPP2R4), PTPA (gene 5524)
Kind of test: LTEA_HepaRG_PPP2R4: Life Technologies and Expression Analysis (LTEA) Assay for Protein phosphatase 2A (PPP2R4) using HepaRG (AID 2283522). The essentials:
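Cells were plated, cultured 48 h, switched to serum-free induction medium, then dosed for 48 h (8 points, max 100 uM, 0.5% DMSO). RNA was isolated and PPP2R4 expression measured by TaqMan qRT-PCR.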

Read-out in test [4]: Phosphatase and tensin (PTEN), PTEN (gene 5728)
Kind of test: LTEA_HepaRG_PTEN: Life Technologies and Expression Analysis (LTEA) Assay for Phosphatase and tensin (PTEN) using HepaRG (AID 2283523). The essentials: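 HepaRG, 48 h exposure, 8-pt half-log series from 100 uM top, 0.5% DMSO vehicle, duplicates. Readout: Fluidigm qRT-PCR of PTEN transcript; housekeeping normalization (ACTB, GAPDH, POLR2A). Gain or loss fitted relative to DMSO baseline.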

Read-out in test [5]: solute carrier (SLC22A1), SLC22A1 (gene 6580)
Put plainly: LTEA_HepaRG_SLC22A1: Life Technologies and Expression Analysis (LTEA) Assay for solute carrier (SLC22A1) using HepaRG (AID 2283524).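 For AC50: differentiated human HepaRG liver cells in serum-free induction medium.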 Summed up: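 qRT-PCR readout (TaqMan, Fluidigm arrays) of SLC22A1 transcript, normalized to three housekeeping genes; bidirectional curve fit relative to 0.5% DMSO vehicle. Differentiated human HepaRG cells, 48 h chemical exposure, top concentration 100 uM, half-log steps, eight points.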

Read-out in test [6]: Pyruvate Dehydrogenase Kinase 4 (PDK4), PDK4 (gene 5166)
Kind of test: LTEA_HepaRG_PDK4: Life Technologies and Expression Analysis (LTEA) Assay for Pyruvate Dehydrogenase Kinase 4 (PDK4) using HepaRG (AID 2283525). Summed up:
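HepaRG (human liver line), 48 h chemical exposure, 8-pt half-log CRC top 100 uM, 0.5% DMSO vehicle, duplicates. Readout: TaqMan qRT-PCR of PDK4 mRNA, housekeeping-normalized; gain/loss fit relative to DMSO baseline.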

Read-out in test [7]: NAD(P)H dehydrogenase [quinone] 1 (NQO1), NQO1 (gene 1728)
Kind of test: LTEA_HepaRG_NQO1: Life Technologies and Expression Analysis (LTEA) Assay for NAD(P)H dehydrogenase [quinone] 1 (NQO1) using HepaRG (AID 2283526). The essentials:
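Transcript induction or suppression is quantified by qRT-PCR in human HepaRG liver cells dosed for 48 hours. Eight half-log concentrations topping at 100 uM are used, with 0.5% DMSO as vehicle and baseline.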

Read-out in test [8]: Nuclear factor erythroid 2-related factor 2 (Homo sapiens) (UniProt Q16236)
Put plainly: LTEA_HepaRG_NFE2L2: Life Technologies and Expression Analysis (LTEA) Assay for Nuclear factor erythroid 2-related factor 2 (NFE2L2) Transcription Factor using HepaRG (AID 2283527).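 For outcome: TaqMan qRT-PCR transcript level normalised to ACTB GAPDH and POLR2A housekeeping genes.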 Summed up:
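HepaRG, 48 h dosing, 8-pt half-log series from 100 uM in 0.5% DMSO, duplicates. Read-out: NFE2L2 mRNA by qRT-PCR (ACTB/GAPDH/POLR2A normalization). Bidirectional curve fit vs DMSO baseline.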

Read-out in test [9]: succinate dehydrogenase complex iron sulfur subunit B (SDHB), SDHB (gene 6390)
Put plainly: LTEA_HepaRG_SDHB: Life Technologies and Expression Analysis (LTEA) Assay for succinate dehydrogenase complex iron sulfur subunit B (SDHB) using HepaRG (AID 2283528). The essentials: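 Readout is SDHB transcript level by qRT-PCR, normalised to three housekeeping genes and fitted bidirectionally against 0.5% DMSO vehicle. Human HepaRG cells were treated for 48 h at up to 100 uM.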

Read-out in test [10]: Signal transducer and activator of transcription 3 (Homo sapiens) (UniProt P40763)
Kind of test: LTEA_HepaRG_STAT3: Life Technologies and Expression Analysis (LTEA) Assay for Signal transducer and activator of transcription (STAT3) using HepaRG (AID 2283529). Summed up: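 HepaRG, 48 h exposure, 8-pt half-log series (top 100 uM), 0.5% DMSO vehicle, duplicates. Readout: STAT3 transcript by Fluidigm qRT-PCR, housekeeping-normalized; bidirectional fit vs DMSO baseline.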

Read-out in test [11]: solute carrier (SLCO1B1), SLCO1B1 (gene 10599)
Kind of test: LTEA_HepaRG_SLCO1B1: Life Technologies and Expression Analysis (LTEA) Assay for solute carrier (SLCO1B1) using HepaRG (AID 2283530). The essentials: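 HepaRG, serum-free induction medium, 48 h dosing, 8-pt half-log from 100 uM, 0.5% DMSO vehicle, duplicates. Readout: SLCO1B1 mRNA, qRT-PCR, ACTB/GAPDH/POLR2A normalization; up or down fit vs DMSO.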

Read-out in test [12]: sulfotransferase 2A1 (SULT2A1), SULT2A1 (gene 6822)
Kind of test: LTEA_HepaRG_SULT2A1: Life Technologies and Expression Analysis (LTEA) Assay for sulfotransferase 2A1 (SULT2A1) using HepaRG (AID 2283531). The essentials: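 Transcript levels of SULT2A1, quantified by qRT-PCR and normalized to three housekeeping genes, serve as the readout. Human HepaRG cultures receive test chemicals for 48 h at up to 100 uM in half-log steps, with 0.5% DMSO vehicle.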

Read-out in test [13]: Transforming Growth Factor (TGFA), TGFA (gene 7039)
Put plainly: LTEA_HepaRG_TGFA: Life Technologies and Expression Analysis (LTEA) Assay for Transforming Growth Factor (TGFA) using HepaRG (AID 2283532). The essentials: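 qRT-PCR read-out of TGFA transcript, normalized to three housekeeping genes, fitted bidirectionally against 0.5% DMSO baseline. Human HepaRG cultures received chemicals for 48 h at eight half-log concentrations, top 100 uM.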

Read-out in test [14]: Transforming Growth Factor (TGFB1), TGFB1 (gene 7040)
Put plainly: LTEA_HepaRG_TGFB1: Life Technologies and Expression Analysis (LTEA) Assay for Transforming Growth Factor (TGFB1) Transporter using HepaRG (AID 2283533). Summed up:
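HepaRG, 48 h post-plating, switched to serum-free induction medium; chemicals 100 uM top, half-log, 8 pts, 0.5% DMSO, dup; 48 h exposure; RNA → Fluidigm TaqMan qRT-PCR; norm ACTB/GAPDH/POLR2A; bidirectional fit vs DMSO.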

Read-out in another test: TIMP1, TIMP1 (gene 7076)
Kind of test: LTEA_HepaRG_TIMP1: Life Technologies and Expression Analysis (LTEA) Assay for TIMP1 using HepaRG (AID 2283534). Summed up:
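Readout is TIMP1 mRNA level measured by qRT-PCR and normalized to three housekeeping genes. Human HepaRG cells were treated for 48 h in duplicate at eight concentrations up to 100 uM (0.5% DMSO); gain or loss fitted against DMSO.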

Read-out in test [15]: Tumor necrosis factor receptor 1 (TNFRSF1A), TNFRSF1A (gene 7132)
Put plainly: LTEA_HepaRG_TNFRSF1A: Life Technologies and Expression Analysis (LTEA) Assay for Tumor necrosis factor receptor 1 (TNFRSF1A) using HepaRG (AID 2283535). The essentials: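 Read-out is TNFRSF1A transcript level by TaqMan qRT-PCR, normalized to three housekeeping genes, scored as gain or loss of signal versus 0.5% DMSO. Human HepaRG cells received test chemicals for 48 h at up to 100 uM (half-log series).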

Read-out in test [16]: Thyroid Hormone Responsive (THRSP), THRSP (gene 7069)
Put plainly: LTEA_HepaRG_THRSP: Life Technologies and Expression Analysis (LTEA) Assay for Thyroid Hormone Responsive (THRSP) using HepaRG (AID 2283536). Summed up: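 qRT-PCR read-out (Fluidigm TaqMan), housekeeping-normalized (ACTB/GAPDH/POLR2A). HepaRG, 48 h chemical exposure, 8-pt half-log series from 100 uM in 0.5% DMSO, duplicates. Bidirectional curve fit vs 0.5% DMSO baseline.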

Read-out in test [17]: Cellular tumor antigen p53 (Homo sapiens) (UniProt P04637)
Put plainly: LTEA_HepaRG_TP53: Life Technologies and Expression Analysis (LTEA) Assay for Tumor Protein P53 (TP53) using HepaRG (AID 2283537). The essentials:
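Read-out is TP53 transcript level by microfluidic qRT-PCR, normalised to three housekeeping genes and fitted bidirectionally against DMSO. Human HepaRG cells received compounds for 48 h, highest concentration 100 uM.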

Read-out in test [18]: UDP glucuronosyltransferase (UGT1A1), UGT1A1 (gene 54658)
Put plainly: LTEA_HepaRG_UGT1A1: Life Technologies and Expression Analysis (LTEA) Assay for UDP glucuronosyltransferase (UGT1A1) using HepaRG (AID 2283538). Summed up: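 Cells are plated, cultured 48 h, switched to serum-free induction medium, then dosed 48 h at eight concentrations (max 100 uM, 0.5% DMSO). RNA is isolated and UGT1A1 expression measured by qRT-PCR; changes versus DMSO are fitted in both directions.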

Read-out in test [19]: UDP glucuronosyltransferase (UGT1A6), UGT1A6 (gene 54578)
Put plainly: LTEA_HepaRG_UGT1A6: Life Technologies and Expression Analysis (LTEA) Assay for UDP glucuronosyltransferase (UGT1A6) using HepaRG (AID 2283539). Summed up: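 HepaRG, 48 h post-plating switch to serum-free induction medium; chemical 48 h, 100 uM top, half-log x8, duplicate, 0.5% DMSO. Phenobarbital 1mM induction control. UGT1A6 mRNA by TaqMan qRT-PCR; gain/loss fit vs DMSO.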

The source made the active and inactive calls. Rule for the calls: active = hit-call score of the fitted dose curve at least 0.9, where 1 is the maximum; inactive = score below 0.9.

Sequence of Signal transducer and activator of transcription 3 (Homo sapiens) (P40763 whole entry, looked up): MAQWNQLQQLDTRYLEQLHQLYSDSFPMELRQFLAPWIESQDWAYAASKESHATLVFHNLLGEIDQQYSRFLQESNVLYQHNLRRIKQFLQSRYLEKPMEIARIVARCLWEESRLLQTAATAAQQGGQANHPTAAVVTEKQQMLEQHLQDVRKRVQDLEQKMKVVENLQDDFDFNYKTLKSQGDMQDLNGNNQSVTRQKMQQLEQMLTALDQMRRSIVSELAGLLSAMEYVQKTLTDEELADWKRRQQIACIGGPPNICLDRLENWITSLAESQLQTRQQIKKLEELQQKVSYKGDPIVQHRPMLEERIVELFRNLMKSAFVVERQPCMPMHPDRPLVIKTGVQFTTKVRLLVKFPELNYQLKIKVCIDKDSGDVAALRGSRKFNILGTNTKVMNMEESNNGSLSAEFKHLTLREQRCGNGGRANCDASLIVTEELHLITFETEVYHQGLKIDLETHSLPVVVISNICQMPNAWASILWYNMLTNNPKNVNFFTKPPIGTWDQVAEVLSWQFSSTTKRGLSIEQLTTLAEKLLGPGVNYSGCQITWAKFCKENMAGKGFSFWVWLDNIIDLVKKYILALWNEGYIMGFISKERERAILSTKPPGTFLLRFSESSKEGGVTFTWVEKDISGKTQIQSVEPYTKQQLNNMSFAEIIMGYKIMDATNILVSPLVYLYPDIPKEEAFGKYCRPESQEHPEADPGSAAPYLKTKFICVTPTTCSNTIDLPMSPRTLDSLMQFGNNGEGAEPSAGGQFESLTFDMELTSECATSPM
Sequence of Nuclear factor NF-kappa-B p105 subunit (Homo sapiens) (P19838 whole entry, looked up): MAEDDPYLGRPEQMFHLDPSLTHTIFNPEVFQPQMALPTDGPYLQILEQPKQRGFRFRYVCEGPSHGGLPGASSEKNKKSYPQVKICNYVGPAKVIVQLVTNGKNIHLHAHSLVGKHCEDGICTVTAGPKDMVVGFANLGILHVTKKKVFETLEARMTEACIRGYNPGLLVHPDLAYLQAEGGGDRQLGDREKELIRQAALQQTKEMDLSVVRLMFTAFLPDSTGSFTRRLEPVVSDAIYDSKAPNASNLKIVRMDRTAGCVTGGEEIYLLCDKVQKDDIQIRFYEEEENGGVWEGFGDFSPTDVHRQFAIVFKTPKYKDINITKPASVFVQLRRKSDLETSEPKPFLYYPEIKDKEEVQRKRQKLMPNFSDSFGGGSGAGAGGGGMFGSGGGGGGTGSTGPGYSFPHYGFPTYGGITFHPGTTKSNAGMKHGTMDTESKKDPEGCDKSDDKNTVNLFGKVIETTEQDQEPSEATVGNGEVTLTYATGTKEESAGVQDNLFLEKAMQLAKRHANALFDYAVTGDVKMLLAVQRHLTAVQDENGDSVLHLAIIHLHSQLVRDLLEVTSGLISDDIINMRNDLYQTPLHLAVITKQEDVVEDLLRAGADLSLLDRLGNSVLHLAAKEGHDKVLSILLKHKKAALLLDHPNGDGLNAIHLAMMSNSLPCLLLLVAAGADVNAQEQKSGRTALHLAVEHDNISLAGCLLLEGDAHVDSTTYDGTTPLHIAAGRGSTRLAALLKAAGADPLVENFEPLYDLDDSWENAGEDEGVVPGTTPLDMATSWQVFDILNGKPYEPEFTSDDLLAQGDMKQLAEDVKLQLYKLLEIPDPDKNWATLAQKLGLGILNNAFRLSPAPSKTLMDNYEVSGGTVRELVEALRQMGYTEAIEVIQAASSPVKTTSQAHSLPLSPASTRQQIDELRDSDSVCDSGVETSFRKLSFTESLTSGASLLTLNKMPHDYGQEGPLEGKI
Sequence of Nuclear factor erythroid 2-related factor 2 (Homo sapiens) (Q16236 whole entry, looked up): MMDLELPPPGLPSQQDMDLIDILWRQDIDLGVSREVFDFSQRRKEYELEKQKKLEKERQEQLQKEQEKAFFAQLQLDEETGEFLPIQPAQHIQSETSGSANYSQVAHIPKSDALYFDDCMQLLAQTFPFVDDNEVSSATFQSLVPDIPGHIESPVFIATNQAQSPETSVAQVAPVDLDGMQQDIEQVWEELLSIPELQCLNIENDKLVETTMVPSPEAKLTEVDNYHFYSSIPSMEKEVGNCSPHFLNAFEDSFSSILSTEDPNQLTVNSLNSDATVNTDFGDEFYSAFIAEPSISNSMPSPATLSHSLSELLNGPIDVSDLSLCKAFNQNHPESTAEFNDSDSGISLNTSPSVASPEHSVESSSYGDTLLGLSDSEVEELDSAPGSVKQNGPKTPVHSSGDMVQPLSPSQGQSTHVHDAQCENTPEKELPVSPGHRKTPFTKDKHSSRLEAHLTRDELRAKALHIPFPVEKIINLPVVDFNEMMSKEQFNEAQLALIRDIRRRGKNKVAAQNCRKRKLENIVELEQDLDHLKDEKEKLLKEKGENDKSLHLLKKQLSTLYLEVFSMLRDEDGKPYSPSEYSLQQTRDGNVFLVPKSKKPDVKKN
Sequence of Cellular tumor antigen p53 (Homo sapiens) (P04637 whole entry, looked up): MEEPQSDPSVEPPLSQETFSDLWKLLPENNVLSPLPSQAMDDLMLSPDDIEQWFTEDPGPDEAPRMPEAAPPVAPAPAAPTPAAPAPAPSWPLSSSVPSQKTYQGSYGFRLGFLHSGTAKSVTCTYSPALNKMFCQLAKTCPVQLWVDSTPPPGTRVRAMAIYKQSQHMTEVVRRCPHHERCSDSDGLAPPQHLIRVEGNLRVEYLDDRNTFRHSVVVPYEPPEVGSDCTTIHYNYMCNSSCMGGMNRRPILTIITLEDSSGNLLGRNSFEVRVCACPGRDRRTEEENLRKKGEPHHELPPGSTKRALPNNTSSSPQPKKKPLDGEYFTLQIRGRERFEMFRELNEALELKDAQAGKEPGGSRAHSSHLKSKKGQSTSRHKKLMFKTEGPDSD

A word on the AC50: it is the concentration at which the activity in the assay is half-maximal. Turning to `Cc1occc1C(=O)Nc1ccc(C(=O)N2CCC(F)(F)/C(=C\C(=O)N3CCC(N4CCCCC4)CC3)c3ccccc32)cc1`, the AC50 in [1] was 48 µM (active); in [5] it was 32.2 µM (active); in [6], 50.3 µM (active); in [18], 54.3 µM (active). The molecule was called inactive in [2], in test [3], in test [4], in test [7], in test [8] and in test [9]. Besides, the outcome is “inactive” in test [10]; “inactive” in [11]; “inactive” in test [12]; “inactive” in test [13]; “inactive” in [14]; “inactive” with TIMP1, TIMP1 (gene 7076). The molecule was classed as inactive in test [15], in [16], in test [17] and in test [19].
With `CCCC(=O)OCCC(C)C`, the outcome in test [1], in [2], in test [3], in [4], in test [5] and in [7] was inactive. For the same molecule, the call in test [8], in test [9], in test [10], in [11], in test [12] and in test [13] was inactive. Moreover, the outcome is “inactive” in [14]; “inactive” in the test with TIMP1, TIMP1 (gene 7076); “inactive” in test [15]; “inactive” in [16]; “inactive” in test [17]; “inactive” in [18]. In addition, in test [19], the outcome was inactive.
For the molecule `CCN(Cc1cccnc1)C(=O)c1cccc(Cl)c1[C@]1(C)C(=O)N(Cc2ccc(OC)cc2OC)c2ccc(Cl)cc21`, the half-maximal activity concentration (AC50) in [1] is 10.2 µM (active); in [2], 26.5 µM (active); in test [3], 10.8 µM (active); in test [5] it was 21.7 µM (active); in [6], 22.3 µM (active); in test [8], 16 µM (active). Besides, the AC50 was 22.2 µM (active) in test [11]; 25.3 µM (active) in [12]; 13.6 µM (active) in [13]; 14.5 µM (active) in test [14]; 24 µM (active) in test [16]; 11.6 µM (active) in test [17]. In addition, the AC50 in test [18] was 25.2 µM (active); in test [19], 16.7 µM (active). Moreover, the outcome was “inactive” in test [4]; “inactive” in test [9]; “inactive” in [10]; “inactive” with TIMP1, TIMP1 (gene 7076); “inactive” in test [15].

Values taken from PubChem BioAssay (EPA / NIEHS).
